Measured values: PubChem BioAssay (NCI)
About 83,000 compounds went through this panel and 20% of them were active in at least one assay; those are over-represented in the sample as a whole.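 The test compound was applied at a single concentration to cells in 96-well plates for 48 hours, and percent growth was recorded.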 The source made the active and inactive calls. How the source made its calls: active means growth percent below 10; inactive means the rest.

What was measured:
Assay in all cases: NCI-60 one-dose screen, 48 h (100 = growth as untreated, 0 = no growth, -100 = all killed)
Settings in all cases: 10 µM unless noted
NCI-H23 lung = system: NCI-H23 lung
NCI-H226 lung = system: NCI-H226 lung
NCI-H322M lung = system: NCI-H322M lung
HOP-62 NSCLC = system: HOP-62 NSCLC
NCI-H460 lung = system: NCI-H460 lung
HOP-92 NSCLC = system: HOP-92 NSCLC
NCI-H522 lung = system: NCI-H522 lung
A549/ATCC NSCLC = system: A549/ATCC NSCLC
786-0 renal = system: 786-0 renal
COLO 205 colon = system: COLO 205 colon

Measured: growth

NS(=O)(=O)Oc1ccc2nc(Nc3ccc(F)c(F)c3)ccc2c1
inactive: NCI-H23 lung 96.3% | NCI-H226 lung 90.5% | NCI-H322M lung 92.9% | HOP-62 NSCLC 99.4% | NCI-H460 lung 98.1% | HOP-92 NSCLC 115% | NCI-H522 lung 91.4% | A549/ATCC NSCLC 79.6% | 786-0 renal 89.6% | COLO 205 colon 93.8%

CCC(C)[C@H]1OC(=O)[C@H](C(C)C)N(C)C(=O)[C@@H](C(C)C)OC(=O)[C@H](C(C)C)N(C)C(=O)[C@@H](C(C)CC)OC(=O)[C@H](C(C)C)N(C)C1=O (stereo not given in full)
active: NCI-H23 lung 8.83% | NCI-H322M lung 8.61% | HOP-62 NSCLC 8.79% | NCI-H460 lung 9.08% | HOP-92 NSCLC -19.8% | NCI-H522 lung -2.93% | COLO 205 colon -91.8%
inactive: NCI-H226 lung 19.2% | A549/ATCC NSCLC 12.9% | 786-0 renal 10.4%

CC[C@]12C=CCN3CC[C@]4(C(=C(C(=O)OC)C1)Nc1cc5c(cc14)[C@@H]1[C@H](O5)[C@@H](O)[C@@]4(CC)CC(C(=O)OC)=C5Nc6cc(OC)ccc6[C@@]56CCN1[C@@H]46)[C@@H]32
inactive: NCI-H322M lung 15% | HOP-62 NSCLC 24.1% | HOP-92 NSCLC 37.1% | A549/ATCC NSCLC 20%
active: NCI-H23 lung -44.5% | NCI-H226 lung -1.39% | NCI-H460 lung 5.78% | NCI-H522 lung -11.8% | 786-0 renal -9.86% | COLO 205 colon -29.2%

COc1cc(OC)c(S(N)(=O)=O)cc1C(=O)/C=C/c1ccccc1
active: NCI-H460 lung 3.32% | HOP-92 NSCLC 2.22%
inactive: NCI-H23 lung 28.2% | NCI-H226 lung 38.8% | NCI-H322M lung 64.6% | HOP-62 NSCLC 24.8% | NCI-H522 lung 25.8% | A549/ATCC NSCLC 57.1% | 786-0 renal 15.3% | COLO 205 colon 27.5%

CC1(C)CC[C@]2(C(=O)O)CC[C@]3(C)C(=CCC4[C@@]5(C)C[C@@H](O)[C@@H]6OC(c7cccc([N+](=O)[O-])c7)OC[C@@]6(C)C5CC[C@]43C)C2C1 (stereo not given in full)
inactive: NCI-H23 lung 73.6% | NCI-H226 lung 77.2% | NCI-H322M lung 41.7% | HOP-62 NSCLC 65.2% | NCI-H460 lung 65.4% | HOP-92 NSCLC 69.1% | NCI-H522 lung 71.8% | A549/ATCC NSCLC 37.1% | 786-0 renal 90.9% | COLO 205 colon 53%

COc1cc(C(=O)C[n+]2ccc3ccccc3c2)cc(OC)c1OC
inactive: NCI-H23 lung 96.6% | NCI-H226 lung 95.9% | NCI-H322M lung 98.3% | HOP-62 NSCLC 97.3% | NCI-H460 lung 101% | HOP-92 NSCLC 80% | NCI-H522 lung 92.9% | A549/ATCC NSCLC 105% | 786-0 renal 102% | COLO 205 colon 103%

Oc1ccccc1-c1nnc(SCc2ccc(O)c3ncccc23)n1-c1ccccc1
inactive: NCI-H23 lung 17.4% | NCI-H322M lung 21.9% | HOP-62 NSCLC 13.6% | 786-0 renal 20.1% | COLO 205 colon 34.5%
active: NCI-H226 lung 9% | NCI-H460 lung 3.98% | HOP-92 NSCLC -4.85% | NCI-H522 lung -6.01% | A549/ATCC NSCLC 9.34%

CCC(CC)N1C(=O)/C(=c2\sc3n(c2=O)C2C(NN=3)N(CC)C(=O)N2CC)c2ccccc21 (stereo not given)
active: NCI-H23 lung 7.64% | NCI-H460 lung 4.83% | COLO 205 colon -13.2%
inactive: NCI-H226 lung 53.6% | NCI-H322M lung 61% | HOP-62 NSCLC 29.6% | HOP-92 NSCLC 86.7% | NCI-H522 lung 20.1% | A549/ATCC NSCLC 26% | 786-0 renal 34.9%

CS(=O)(=O)c1ccc2c(c1)c1c(n2C(=O)c2ccc(Cl)cc2)CCCC1
inactive: NCI-H23 lung 45% | NCI-H226 lung 60.9% | NCI-H322M lung 43.8% | HOP-62 NSCLC 43.1% | NCI-H460 lung 12.3% | HOP-92 NSCLC 35% | A549/ATCC NSCLC 50.6% | 786-0 renal 43.6%
active: NCI-H522 lung -44.2% | COLO 205 colon -1.12%

COCCC[C@H]1O[C@@](O)([C@H](C)[C@@H]2CC(OC)C(O)/C=C(C)/C=C(C)/C=C(\C)C(OC3O[C@@H](C)[C@H](O)C(O)[C@@H]3O)C(C)/C=C(C)/C=C(OC)/C=C(\C)C(=O)O2)C(OC)C(O)[C@]1(C)O[C@H]1C[C@@H](O)[C@H](O[C@H]2C[C@](C)(O)[C@H](O)C(C)O2)C(C)O1 (stereo not given in full)
inactive: NCI-H23 lung 41.2% | NCI-H226 lung 38.2% | NCI-H322M lung 97.4% | HOP-62 NSCLC 68.9% | NCI-H460 lung 52.1% | HOP-92 NSCLC 88.2% | NCI-H522 lung 34.2% | A549/ATCC NSCLC 40% | 786-0 renal 73.1% | COLO 205 colon 40.4%

COc1ccc(/C=C/C(=O)c2nnn(-c3ccc(Br)cc3)c2C)cc1OC
inactive: NCI-H23 lung 59.9% | NCI-H226 lung 70.7% | NCI-H322M lung 95.3% | HOP-62 NSCLC 88.1% | NCI-H460 lung 84.3% | HOP-92 NSCLC 81% | NCI-H522 lung 67.7% | A549/ATCC NSCLC 73.6% | 786-0 renal 93.5% | COLO 205 colon 90.4%

CCNCCCn1c2c(c3cc(OC)c(OC)cc3c1=O)C(=O)c1cc(OC)cnc1-2
inactive: NCI-H23 lung 21.1% | NCI-H226 lung 17.7% | NCI-H322M lung 33.2% | HOP-92 NSCLC 31.1% | NCI-H522 lung 13.4% | A549/ATCC NSCLC 34.4% | COLO 205 colon 13.4%
active: HOP-62 NSCLC -12.2% | NCI-H460 lung 0.566% | 786-0 renal -3.55%

CCC(CC)n1c(=O)c(SC2=NC3C(NN2)N(CC)C(=O)N3CC)c(C(=O)O)c2ccccc21 (stereo not given)
inactive: NCI-H23 lung 11.7% | NCI-H226 lung 36.1% | NCI-H322M lung 54.7% | HOP-62 NSCLC 33.6% | HOP-92 NSCLC 21.7% | A549/ATCC NSCLC 36.5% | 786-0 renal 27.9%
active: NCI-H460 lung 3.21% | NCI-H522 lung -45% | COLO 205 colon -53.4%

O=C1c2c(c3c4cc(Br)ccc4[nH]c3c3ccc4ccccc4c23)C(=O)N1CCN1CCNCC1
inactive: NCI-H23 lung 77.1% | NCI-H226 lung 87.6% | NCI-H322M lung 95.6% | HOP-62 NSCLC 60.9% | NCI-H460 lung 36.5% | HOP-92 NSCLC 82.5% | NCI-H522 lung 74.3% | A549/ATCC NSCLC 54.4% | 786-0 renal 76.5% | COLO 205 colon 86.5%

CNC(=O)c1cc(Oc2ccc3nc(NC(=O)c4ccc(CN5CCCN(C)CC5)c(C(F)(F)F)c4)sc3c2)ccn1
inactive: NCI-H23 lung 23% | NCI-H226 lung 82.9% | NCI-H322M lung 32.2% | HOP-62 NSCLC 11.5% | HOP-92 NSCLC 37.7% | A549/ATCC NSCLC 39.9%
active: NCI-H460 lung 5.57% | NCI-H522 lung -56.6% | 786-0 renal -76.3% | COLO 205 colon -64.4%

CCC(=O)Nc1cc(Nc2cc(NC3CC3)n3ncc(C#N)c3n2)ccc1C
inactive: NCI-H23 lung 15.3% | NCI-H226 lung 26.4% | NCI-H322M lung 19.4% | HOP-62 NSCLC 24.8% | NCI-H460 lung 16.1% | NCI-H522 lung 27% | A549/ATCC NSCLC 26.9% | 786-0 renal 42% | COLO 205 colon 30.4%
active: HOP-92 NSCLC 6.91%

NC(=O)N1N=C(c2cc3ccccc3oc2=O)CC1c1cn(-c2ccccc2)nc1-c1ccc(Cl)cc1 (stereo not given)
inactive: NCI-H23 lung 41.8% | NCI-H226 lung 50.4% | NCI-H322M lung 52% | HOP-62 NSCLC 43.1% | NCI-H460 lung 22.2% | HOP-92 NSCLC 42.6% | NCI-H522 lung 45.2% | A549/ATCC NSCLC 29.6% | 786-0 renal 39.3% | COLO 205 colon 28.8%

O=c1c2c(O)cccc2oc2c3c(cc(O)c12)O[C@H]1OC=C[C@@H]31
inactive: NCI-H23 lung 59.9% | NCI-H226 lung 88.7% | NCI-H322M lung 88.4% | HOP-62 NSCLC 82.4% | NCI-H460 lung 73.5% | HOP-92 NSCLC 88.7% | NCI-H522 lung 79.9% | A549/ATCC NSCLC 61% | 786-0 renal 98.9% | COLO 205 colon 75.1%

COc1cc2c3c(n(CCCN4CCC[C@H]4C(N)=O)c(=O)c2cc1OC)-c1cc2c(cc1C3=O)OCO2
active: NCI-H23 lung -3.5% | NCI-H226 lung -15% | HOP-62 NSCLC -0.224% | NCI-H460 lung 0.252% | 786-0 renal -10.3%
inactive: NCI-H322M lung 26.1% | HOP-92 NSCLC 23.9% | NCI-H522 lung 22% | A549/ATCC NSCLC 30.7% | COLO 205 colon 16.4%

O=C(Nc1cc(F)cc2cccnc12)c1cnc(N2CCOCC2)cn1
inactive: NCI-H23 lung 59.2% | NCI-H226 lung 80.7% | NCI-H322M lung 92% | HOP-62 NSCLC 87.3% | NCI-H460 lung 98.9% | HOP-92 NSCLC 83.7% | NCI-H522 lung 15.2% | A549/ATCC NSCLC 95.3% | 786-0 renal 65.7% | COLO 205 colon 18.1%

O=C1c2c(c3c4ccc(Br)cc4oc3c3[nH]c4ccccc4c23)C(=O)N1CCO
inactive: NCI-H23 lung 46.3% | NCI-H226 lung 33.3% | NCI-H322M lung 68.1% | HOP-62 NSCLC 12.2% | HOP-92 NSCLC 62.3% | NCI-H522 lung 43.8% | A549/ATCC NSCLC 48.7% | 786-0 renal 30.9% | COLO 205 colon 52.4%
active: NCI-H460 lung 3.9%

O=C(Nc1ccc(Cl)cc1)Nc1nc2ccc([N+](=O)[O-])cc2s1
active: NCI-H23 lung -45.5% | NCI-H226 lung -15% | NCI-H322M lung 2.65% | HOP-62 NSCLC -33.5% | NCI-H460 lung -9.27% | HOP-92 NSCLC -25.9% | NCI-H522 lung -21.3% | A549/ATCC NSCLC 1.71% | 786-0 renal 5.56% | COLO 205 colon -62.6%

N#Cc1ccc(S(=O)(=O)Nc2ccc(-c3cnc(N)[nH]3)cc2)cc1
inactive: NCI-H23 lung 99.1% | NCI-H226 lung 96.4% | NCI-H322M lung 97.4% | HOP-62 NSCLC 105% | NCI-H460 lung 103% | HOP-92 NSCLC 100% | NCI-H522 lung 94% | A549/ATCC NSCLC 98.4% | 786-0 renal 100% | COLO 205 colon 105%

COc1cc2c3c(n(CCCN4CCCC4)c(=O)c2cc1OC)-c1cc2c(cc1C3=O)OCO2
active: NCI-H23 lung -73.2% | NCI-H322M lung -40.2% | HOP-62 NSCLC -72.6% | NCI-H460 lung -78.6% | NCI-H522 lung -59.7% | A549/ATCC NSCLC -77.1% | 786-0 renal -90.9% | COLO 205 colon -77.3%
inactive: NCI-H226 lung 80.1% | HOP-92 NSCLC 119%
